# In PubChem BioAssay:
# Unmarked numbers belong to inactive results. The source made the active and inactive calls. Rule as the data show it, unless noted: active = inhibition above about 33%; inactive = the rest.
# Tests used:
# [1] = StAR promoter reporter inhibitors, counter-screen for LRH-1 inverse agonist project, cell-based, luminescence, high throughput (AID 651611; in the data active = inhibition above about 28%); conditions: StAR promoter luciferase reporter counterscreen, at 3.6 µM, hits give high values
# [2] = target: Nuclear receptor subfamily 5 group A member 2 (Homo sapiens) (UniProt O00482); assay: NR5A2 activity suppression in reporter cells – cell-based, luminescence, confirmation (AID 651613; in the data active = inhibition above about 42%;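 also: HEK293T cells co-transfected with LRH-1 and StAR promoter luciferase reporter; 0% = vehicle wells and 100% = parental cells lacking receptor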); conditions: cell-based LRH-1 luciferase reporter, inverse agonism; at 3.6 µM; hits give high values
# [3] = target: Steroidogenic factor 1 (Homo sapiens) (UniProt Q13285); assay: inverse agonism at SF1 nuclear receptor – cell-based, luminescence, high throughput, counter-screen for LRH-1 inverse agonist project (AID 651614; in the data active = inhibition above about 44%;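 also: cells cotransfected with StAR promoter reporter and SF1 expression vector; 0% = vehicle on cells with receptor and 100% = vehicle on cells lacking receptor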); conditions: cell-based SF1 luciferase reporter, at 3.6 µM, hits give high values
# [4] = compounds suppressing VP16-driven luciferase signal – cell-based, luminescence, high throughput, counter-screen for LRH-1 inverse agonist project (AID 651615); conditions: Gal4-VP16 luciferase reporter cells, at 3.6 µM, hits give high values
# Sequence of Nuclear receptor subfamily 5 group A member 2 (Homo sapiens) (O00482 whole entry, looked up): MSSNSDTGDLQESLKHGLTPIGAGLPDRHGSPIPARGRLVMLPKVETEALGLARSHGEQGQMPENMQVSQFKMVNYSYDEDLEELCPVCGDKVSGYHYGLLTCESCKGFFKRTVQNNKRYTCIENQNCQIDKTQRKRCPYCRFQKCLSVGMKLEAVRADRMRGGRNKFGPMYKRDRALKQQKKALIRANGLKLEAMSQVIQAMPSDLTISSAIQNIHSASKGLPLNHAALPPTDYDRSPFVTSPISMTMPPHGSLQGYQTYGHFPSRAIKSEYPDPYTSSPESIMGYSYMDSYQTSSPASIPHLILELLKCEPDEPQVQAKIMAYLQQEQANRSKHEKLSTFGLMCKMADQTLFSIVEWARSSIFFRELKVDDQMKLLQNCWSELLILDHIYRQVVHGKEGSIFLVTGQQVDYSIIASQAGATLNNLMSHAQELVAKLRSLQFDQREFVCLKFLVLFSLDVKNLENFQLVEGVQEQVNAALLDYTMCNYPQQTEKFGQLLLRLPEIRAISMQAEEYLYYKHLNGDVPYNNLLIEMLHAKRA
# Sequence of Steroidogenic factor 1 (Homo sapiens) (Q13285 whole entry, looked up, the tested form may be a part): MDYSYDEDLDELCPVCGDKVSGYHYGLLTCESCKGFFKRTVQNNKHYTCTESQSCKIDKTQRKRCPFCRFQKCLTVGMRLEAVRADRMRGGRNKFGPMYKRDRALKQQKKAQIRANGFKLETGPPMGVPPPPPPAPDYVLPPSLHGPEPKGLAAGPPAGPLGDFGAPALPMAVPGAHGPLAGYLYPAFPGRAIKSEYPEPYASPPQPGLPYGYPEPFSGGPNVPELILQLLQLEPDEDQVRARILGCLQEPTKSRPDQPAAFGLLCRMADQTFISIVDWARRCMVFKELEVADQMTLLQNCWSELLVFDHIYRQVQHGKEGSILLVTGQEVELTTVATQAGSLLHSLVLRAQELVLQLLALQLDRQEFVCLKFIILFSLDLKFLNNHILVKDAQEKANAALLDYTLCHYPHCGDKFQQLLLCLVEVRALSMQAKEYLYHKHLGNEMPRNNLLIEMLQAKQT
SMILES,inhibition [1],inhibition [2],inhibition [3],inhibition [4]
Cc1cc(=O)oc2cc(O)cc(OCc3ccccc3)c12,26%,51.7% (active),45.2% (active),-8.41%
Cc1no[n+]([O-])c1COc1ccc(/C=N/n2nnnc2N)cc1,-1.3%,51.9% (active),48.4% (active),0.06%
CCCN(CC(=O)Nc1ccccc1C)CC(=O)Nc1ccc(Br)cc1F,8.48%,58.6% (active),51.6% (active),1.69%
Cc1cc(Br)ccc1NC(=O)CSc1nnc(CN2CCOCC2)n1C,15.4%,47.8% (active),42.5%,0.09%
O=C(Nc1ccc(F)cc1)C(c1cc2ccccc2o1)N1CCN(c2cccc(C(F)(F)F)n2)CC1 (stereo not drawn),11%,24.9%,35.4%,16.1%
COc1ccc(C2(C)NC(=O)N(CC(=O)NCCC3=CCCCC3)C2=O)cc1OC (stereo not drawn),7.18%,67.2% (active),38.1%,0.38%
CS/C(=C\[N+](=O)[O-])Nc1ccc(OC(F)(F)F)cc1,42% (active),83.9% (active),84.6% (active),9.63%
Cc1nn(C)c(C)c1CN(Cc1nc(CCC(C)C)no1)C(C)C,20.7%,59.6% (active),54.2% (active),52.8% (active)
Cc1cc(OCC(=O)NC2CC2)c2c(C)c(C)c(=O)oc2c1,13.4%,65.4% (active),53.2% (active),-21.9%
COc1ccc(CNC(=O)c2sc(=O)n(Cc3ccc(-c4ccccc4)cc3)c2C)cc1OC,26%,37.7%,42.5%,31.6% (active)
CC1CC(C)CN(c2cc(N(C)CCO)c([N+](=O)[O-])c3nonc23)C1 (stereo not drawn),13.7%,64.2% (active),63.6% (active),-3.82%
N#Cc1c(N)c(C#N)c(-c2ccc(O)cc2)c2c1CCCC2,6.6%,57.8% (active),53.8% (active),9.21%
CCCc1cc(=O)oc2cc(OCC(=O)NCCc3c[nH]c4ccc(OC)cc34)ccc12,6.12%,28.9%,40.4%,-23.9%
CO/N=C/C(=N\Nc1cc(OC)cc(OC)c1)C(=O)c1ccccc1,13.2%,63.4% (active),58.3% (active),0.16%
O=C(c1ccccc1)c1cc(-c2ccccn2)c(N2CCOCC2)s1,-8.68%,68.3% (active),63.4% (active),0.02%
Cc1cc(C(=O)N/N=C/c2ccc([N+](=O)[O-])o2)c(C)o1,9.16%,71.5% (active),65.2% (active),3.18%
O=C(COc1ccc2c3c(c(=O)oc2c1)CCCC3)NCc1ccccn1,2.43%,57.6% (active),56.7% (active),-9.09%
Oc1ccc2ccccc2c1C=NCc1ccccc1,22.8%,15.3%,16.9%,3.34%
CCOc1ccc(CCNC(=O)COC(=O)c2c(C)nn(-c3ccccc3)c2C)cc1OCC,3.09%,41.6% (active),28.1%,2.25%
CCCn1c(=NC(=O)CCS(=O)(=O)c2ccccc2)sc2cc(S(N)(=O)=O)ccc21,1.11%,32.3%,31.1%,-13.8%
CC(=O)Nc1ccc(-c2ccnc3c2CC(C(=O)NCc2ccco2)O3)cc1 (stereo not drawn),48.1% (active),42.6% (active),44.6% (active),24.2%
CC1OC(CC(=O)O)CC2=C1C(=O)c1c(O)cccc1C2=O (stereo not drawn),95.4% (active),111% (active),98.2% (active),95.8% (active)
